Screening data from PubChem BioAssay.
Only some compounds are listed: those with a hit (about 3.2% of all), similar ones and a draw of the others.
BRCA1 expr act – activators of BRCA1 expression; MCF7-BRCA1-FFLuc reporter, luminescence, 48 h; response scale: scaled: vehicle 0%, 10 µM genistein 100%; Potency, µM (top dose mostly 46.1 µM), for the others: at the top dose activation, actives largely listed as activators; 380,000 compounds, 1.1% hits; AID 624202; further: potency means the concentration at half of the fitted maximal effect; nearly all actives have a fitted effect of over 80% in size
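Quantitative HTS in MCF7 cells stably reporting BRCA1 expression via firefly luciferase. Compound treatment lasts 48 h at 37 °C in phenol-red free MEM. Activation is expressed relative to genistein at 10 microM and DMSO.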
IL2 activator – activators of IL-2; IL-2 activation reporter assay, cell-based qHTS; stimulated with anti-CD3/CD4/CD28 beads; in transgenic mouse T cells; activation, % (series mostly up to about 46 µM); 360,000 compounds, 0.065% hits; AID 652025; in the data active means activation above about 50%; inconclusive means mostly about 30% to 49%; further: 0% is about no effect
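Readout: EGFP and DsRed signals by fluorescent plate cytometry. Unstimulated transgenic mouse T cells received compound 60 min before antibody-bead stimulation, then incubated 18 h at 37 degrees C.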
p53 reactivation – mutant p53 re-activation in reporter cells. H1299 p53-A138V BP100-luciferase reporter, luminescence, 24 h. Potency, µM (highest dose often 92.2 µM), inactives show at the highest dose activity change, positive = activation, hits mostly activators. 320,000 compounds, 0.063% hits. AID 504706; further: potency means the concentration at half of the fitted maximal effect; % of control where 0% means no effect; nearly all actives have a fitted effect of over 45% in size
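p53-null H1299 cells stably carrying temperature-sensitive p53-A138V and a BP100-luciferase reporter were pinned with compounds (4-point, 1:5 series) and held 24 hrs at 37 deg C. Luminescence was read 10 min after detection reagent.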
A549 viability – A549 cytotoxicity, counter-screen for Nrf2 inhibitors | A549 ARE-Fluc cells, CellTiter-Fluor viability, 18-24 h | Potency, µM (highest dose often 46 µM), for the others: at the top dose activity change, negative = cytotoxicity, most hits filed as inhibitors | 390,000 compounds, 0.16% hits; further: potency means the concentration at half of the fitted maximal effect; on the % scale 0 is the no-effect control and ±100 the full control effect
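A549 ARE-Fluc cells in 5% FBS OPTI-MEM, 5000 cells/well, rested 2 h then exposed to compounds in concentration-response for 18-24 h at 37 °C. Viability by CellTiter-Fluor fluorescence (Ex 405/Em 525) after 30 min; luciferase luminescence (BugLite, 15 min, RT) read afterwards.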
Nrf2 block – blocks Nrf2 signaling. 360,000 compounds, 2.1% hits. AID 504444. A549 ARE-Fluc reporter, luciferase luminescence, 18-24 h. Potency, µM (titrated, usually from 46 µM), inactives show at the top dose activity change, negative = inhibition, hits mostly inhibitors; further: potency means the concentration at half of the fitted maximal effect; on the % scale 0 is the no-effect control and ±100 the full control effect; nearly all actives have a fitted effect of over 60% in size
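Reporter: ARE-Fluc in A549. Exposure: 18-24 h, 37 °C, 5% CO2, 5% FBS OPTI-MEM. Readouts: fluorescent cytotoxicity (CellTiter-Fluor), then luminescent Nrf2 signal after BugLite.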
Nrf2 activator – Nrf2 pathway activation | Potency, µM (titrated, usually from 46.1 µM), inactives show at the top dose activation, usual class: activators | AID 624171 | AREc32 ARE-luciferase reporter (MCF7-derived line), luminescence, 24 h | 410,000 compounds, 0.31% hits; further: potency means the concentration at half of the fitted maximal effect; % of control where 0% means no effect; nearly all actives have a fitted effect of over 65% in size
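AREc32_Fluc, 1000 cells/well, OPTI-MEM + 5% FBS, o/n 37 deg C 5% CO2; 23 nL cpd by pin tool, 24 hr; Steady-Glo 30 min RT, luminescence.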
An asterisk follows results filed as active; ? = inconclusive; . = no result shown; [ ] = another dose, or the depositor's remark. Unless noted, the call rests on the fitted dose curve; in most records, active means well fitted curve in the direction sought with a large enough effect; inconclusive means small, poorly fitted or top-dose-only effect, or another doubt; inactive means no such curve, though single readings can be large; an effect the other way counts as inactive or inconclusive.

SMILES	BRCA1 expr act	IL2 activator	p53 reactivation	A549 viability	Nrf2 block	Nrf2 activator
O=C(Nc1ccc(Cl)c(Cl)c1)N1N=CCC1c1ccccc1 (configuration not stated)	-26%	0	-3%	?	16µM*	4%
CN(C)c1cccc(C(=O)N/N=C/c2ccoc2)c1	73%	-1	.	2%	28%	-1%
CS(=O)(=O)c1cc([N+](=O)[O-])c(Sc2nc3ccccc3[nH]2)c([N+](=O)[O-])c1	-26%	-1	-15%	23µM*	.	?
CCN(CC)CCN(CC)c1ccc(/C=C/c2ccnc3ccccc23)cc1	0%	.	.	.	.	.
COc1cc2nc(N3CCCN(C)CC3)nc(NC3CCOCC3)c2cc1OC	-29%	.	.	.	.	.
C=C1C(=O)C23C(O)C1CCC2C12CCCC(C)(COC(C)=O)C1C(O)C3(O)OC2 (configuration not stated)	-89%	-1	.	18µM*	9.2µM*	-4%
Cn1c(-c2cccs2)nc2ccccc21	7.9µM*	4	24%	2%	?	4%
Cc1ccc(NCc2cccn2-c2nnc(N3CCC(C(=O)NCCc4ccccc4)CC3)s2)cc1	.	.	.	-4%	-20%	2%
CC(C)(C)c1ccc(C(=O)NC2(C(F)(F)F)NC(=O)N(CCc3ccccc3)C2=O)cc1 (configuration not stated)	-62%	.	.	?	?	1%
Cc1cc2c(cc1NC(=O)c1ccccc1Cl)n(C)c(=O)c(=O)n2C	.	.	.	-1%	?	21%
CC(C)(C)c1ccc(Oc2ccc(NC(=O)CCC(=O)OCC(=O)c3ccccc3)cc2)cc1	.	.	.	-2%	?	9%
O=c1cc2oc3cc(O)c(O)cc3c(-c3ccccc3O)c-2cc1O	-32%	-2	-1%	-18%	?	?
Cc1ccc(NC(=O)CSc2nccn2Cc2ccco2)cc1Cl	.	.	.	3%	.	0%
Cc1ccc(C)c(N2CCN(C(=O)c3cnc4c(-c5ccccc5)c(C)nn4c3C)CC2)c1	.	.	.	0%	-6%	0%
COC(=O)c1ccccc1NC(=O)C1CC(c2ccc(F)cc2)=NO1 (configuration not stated)	1%	5	-26%	-7%	4.1µM*	2%
Cc1ccc(/C=N/N2CCN(c3ccccn3)CC2)cc1	?	-1	1%	2%	?	4%
Cc1ccc(-c2cc3ccccc3nc2N)cc1	10µM*	0	?	-2%	26%	18%
Cc1cccc(NS(=O)(=O)c2ccc(C(=O)NCC(c3ccco3)N3CCCCC3)cc2)c1C (configuration not stated)	-45%	-1	-10%	-26%	21µM*	7%
S=C(c1ccc(-c2ccccc2Cl)o1)N1CCOCC1	7.1µM*	-3	?	-1%	?	4%
C=CCC[C@@H](Cc1ccc(F)cc1)C(=O)OC[C@@H](Cc1c[nH]c2ccccc12)NC(=O)[C@H](CC=C)CC(=O)N(CCO)Cc1ccccc1	-74%	-2	4%	?	23µM*	-5%
O=C(NNCc1ccccc1)c1ccccn1	1.1µM*	0	.	1%	?	0%
C[n+]1cn(CC(O)COCc2ccccc2)c2ccccc21 (configuration not stated)	-16%	0	-5%	-4%	-29%	0%
COc1ccc(CCNC(=O)C(=O)NCC2OCCN2S(=O)(=O)c2ccc3c(c2)OCCO3)cc1OC (configuration not stated)	-21%	-4	-6%	-6%	?	0%
CN1CCN(C2=C(Cl)C(=O)N(Cc3ccccc3)C2=O)CC1	10%	0	20µM*	-13%	4%	27%
Cn1cccc1/C=C1\Cc2ccccc2C1=O	3%	-1	?	-4%	22%	11µM*
SMILES	BRCA1 expr act	IL2 activator	p53 reactivation	A549 viability	Nrf2 block	Nrf2 activator
O=c1[nH]c2ccccc2nc1/C=C(\O)c1cccs1	66%	148*	17%	-10%	?	?
CCOC(=O)c1cc(-c2ccc3c(c2)OCCO3)n[nH]1	?	-1	19%	-3%	?	0%
Cc1ccc(NC(=O)NC(C)c2c(-n3cccc3)sc(C)c2C)cc1F (configuration not stated)	.	.	.	?	23µM*	0%
COc1cccc(C(=O)Nc2nc(-c3ccc4c(c3)OCO4)cs2)c1	49%	4	-3%	-23%	13µM*	4%
COc1ccc2c(c1)O/C(=C\c1ccccc1C)C2=O	13µM*	-3	?	10%	17%	11%
O=C(Nc1cccs1)Nc1cccnc1Cl	-30%	0	-9%	2%	0%	11µM*
O=C1C(Cl)=C(N2CCCCCC2)C(=O)N1c1ccccc1Cl	7%	7	1%	-9%	4%	3%
CCn1c(/C=C/c2ccccc2F)nc2ccccc2c1=O	-55%	-1	-57%	0%	4%	2.8µM*
CCn1ccc(C(=O)Nc2cccc(Cl)c2)n1	?	-1	1%	-1%	?	3%
Cc1ccc(-n2cc(-c3ccccc3)c3c(N4CCCCC4)ncnc32)cc1	.	.	.	11%	.	0%
COc1cccc(C(=O)Nc2c3c(nn2-c2ccc(Cl)cc2)CS(=O)(=O)C3)c1	-18%	.	.	-1%	.	-1%
COC(=O)c1c(NC(NC(=O)C(C)C)C(Cl)(Cl)Cl)sc2c1CCC2 (configuration not stated)	-41%	-3	-26%	-1%	18µM*	3%
O=c1c2sccc2nc(SCc2cc(=O)n3cc(Br)ccc3n2)n1Cc1ccccn1	6.3µM*	3	-1%	-9%	4%	0%
COc1cc(F)cc(F)c1[S+](=O)([O-])N1CCN([S+](=O)([O-])c2ccc3c(c2)OCCO3)CC1	.	.	.	-5%	8%	.
COc1cc2c(NC3CCN(C)CC3)nc(N3CCCN(C)CC3)nc2cc1OCCCN1CCCC1	-15%	.	.	.	.	.
COc1ccc(Nc2nc(CC(C)=O)ns2)cc1	10µM*	0	?	0%	?	4%
CCC(C)(C)C1CCC2(CC1)NC(=O)N(CC(=O)N(C)CC(=O)Nc1ccccc1C(F)(F)F)C2=O (configuration not stated)	-52%	0	7%	-20%	15µM*	-1%
CN(CC(=O)Nc1cccc(F)c1)C(=O)c1cccc(S(=O)(=O)N2CCN(Cc3ccccc3)CC2)c1	-37%	-4	.	.	.	-1%
COc1ccc(OC)c(C2c3c(-c4ccc(Br)cc4)n[nH]c3C(=O)N2c2ccc(Cl)cc2)c1 (configuration not stated)	-71%	.	.	-14%	?	-1%
COc1ccc2nc(Nc3nc(CSc4nc5ccccc5[nH]4)cc(=O)[nH]3)nc(C)c2c1	-75%	0	40µM*	?	?	4%
CCc1ccc(NC(=O)c2sc3nc(C)c(Cl)c(C)c3c2N)cc1	-8%	.	.	3%	3.7µM*	-1%
CCc1cccc(C)c1NC(=O)Cn1ccn(-c2ccc(F)cc2)c(=O)c1=O	.	.	.	0%	25%	-1%
Cc1ccnc(NC(=S)N2CCN(c3cccc(C(F)(F)F)c3)CC2)c1	-31%	-3	?	?	23µM*	12%
